# Bioassay records: PubChem, Broad Institute
# Wnt act = activators of Wnt/beta-catenin signaling; Wnt/beta-catenin reporter cell assay, activator, plate reader; hit rate 1.2% among 300,000; activation, % at 9.35 µM; AID 743398; in the data active = activation above about 30%, passing the limit was not always enough; inconclusive = no clear call, values can overlap the other calls
# MITF TRPM1 HTS = activators of MITF-driven TRPM1 promoter activity in SK-MEL-5 cells | SK-MEL-5 TRPM1-promoter luciferase, 24 h; % of positive control, neutral wells = 0 | activation, % at 12.5 µM | hit rate 0.75% among 300,000 | AID 588334;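 active = mean activation of at least 80% with every replicate also reaching 80%; inconclusive = mean reaches 80% but some replicate falls short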
# C2C12 statin = suppression of simvastatin myotoxicity; AID 602340; rescue of ATP level, % at 7.49 µM; C2C12 myotubes + simvastatin, ATP luminescence, 48 h; scaled: DMSO 0, geranylgeraniol control 100; hit rate 0.78% among 330,000;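 active = mean ATP rescue above about 67%, or every replicate alone reaching that limit, limit read from the data, passing the limit was not always enough; inconclusive = no clear call, values can overlap the other calls; inactive = mean under the limit and some replicate under it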;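 note: myotubes were challenged with 10 µM simvastatin during compound exposure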
# esBAF inh = inhibitors of esBAF chromatin remodeling in mouse ES cells | Bmi1-luciferase knock-in reporter, 24 h; 100% = twice the neutral-well signal | reporter increase, % at 12.5 µM | hit rate 2% among 350,000; in the data active = activation above about 40%; inconclusive = no clear call, values can overlap the other calls;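 note: a rise in the Bmi1 reporter signal indicates esBAF inhibition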
# Hits are given with their value; 0 = inactive; ? = inconclusive; - = no result given. The list is not random: actives were taken first. Their share in the collection is about 3%.
SMILES,Wnt act,MITF TRPM1 HTS,C2C12 statin,esBAF inh
COc1ccc(-c2noc(CCc3ccccc3)n2)cc1,0,0,-,57.1
CCOC(=O)C1CCCN(C(=O)CCc2nnc(-c3ccc(C(C)=O)s3)o2)C1 (centres undefined),41,0,0,71
COCc1nn2c(N)c(C#N)cnc2c1-c1ccccc1,0,0,0,0
O=C(Nc1cnc2ccccc2c1)c1ccncc1,0,0,0,0
C[C@@H]1CCCCO[C@@H](CN(C)Cc2ccc3c(c2)OCO3)[C@H](C)CN([C@@H](C)CO)C(=O)c2cc(NS(=O)(=O)c3cccs3)ccc2O1,-,-,-,0
COc1ccc(/C=C/c2nc(-c3ccccc3O)n(-c3ccccc3)n2)cc1,0,0,0,0
COCc1cn(CC[C@H]2CC[C@@H](NC(=O)Nc3ccc(Cl)cc3)[C@H](CO)O2)nn1,-,-,0,0
CN1CCN(C2=C(NS(=O)(=O)c3cccs3)C(=O)c3ccccc3C2=O)CC1,0,0,-,-
O=c1cc(-c2ccsc2)oc2ccc(-c3ccc4cc[nH]c4c3)cc12,0,115.4,0,59.4
Clc1cccc2sc(-c3nnc(-c4ccccc4)o3)c(Cl)c12,-,0,0,44
COC(=O)c1sc(NC(=O)C(C)c2ccccc2)nc1C (centres undefined),-,0,0,0
c1ccc(CN=C2NN=C(c3ccccc3)CS2)cc1,0,0,0,46
c1ccc(-c2nnc(-c3ccccc3)nn2)cc1,50,-,-,-
OCC[C@H]1C[C@@H](O)[C@H](O)[C@@]2(Cc3ccccc3O2)O1,0,0,118,0
Cc1ccc(C(=O)n2nc(-c3cccnc3)nc2N)cc1,-,0,-,-
O=C(NC(=S)Nn1cnnc1)c1ccccc1Cl,0,0,-,-
O=C(Cn1cc(SCc2ccccc2Cl)c2ccccc21)N1CCOCC1,-,0,0,82
Clc1ccc(Nc2nc(-c3ccncc3)cs2)cc1,-,0,0,0
CCc1ccc(C(=O)CCC(=O)Nc2ccc(OC)c(S(=O)(=O)N3CCCCC3)c2)cc1,55.5,0,0,0
CC(=O)Nc1cc(C(=O)N2CCc3ccccc3C2)ccc1Sc1ccc(C)cc1,-,0,-,-
Cn1nccc1-c1ccc(C(=O)NCc2ccc(Cl)cc2)c2occc12,-,-,0,80
Cc1ccc2[nH]c(C(=O)N3CCCCC3)cc2c1,0,0,0,58
CCOc1ccc2nc(N3CCCCCC3)sc2c1,0,0,0,0
O=C(Nc1ccc2nc(N3CCOCC3)sc2c1)c1ccc(F)cc1,0,0,0,0
Cc1nnc(NC(=O)C2COc3ccccc3O2)s1 (centres undefined),-,-,0,46
SMILES,Wnt act,MITF TRPM1 HTS,C2C12 statin,esBAF inh
O=C(Nc1cccnc1Cl)c1cc2c(s1)-c1ccccc1OC2,0,0,0,46.0
Cc1ccc(C2=NOC3(CC(=O)N(c4ccccc4)C3=O)C2)cc1 (centres undefined),0,0,76,0
Oc1ccc(Br)cc1CNc1cccc2cccnc12,0,-,83,0
Cc1ccc(Cl)c(OCC(=O)Nc2ccc3c(c2)OCCO3)c1,-,131,0,86
Nc1nc(Nc2ccccc2)nc2ccccc12,40.6,-,0,0
Oc1[nH]c2ccccc2c1N=Nc1cccc(Cl)c1,0,0,0,52
O=C(CSc1ncnc2sccc12)N1CCCCC1,0,0,0,72.2
CO[C@H]1CN(C)C(=O)c2ccc(NC(=O)Nc3ccc(C(F)(F)F)cc3)cc2OC[C@@H](C)NC[C@H]1C,-,-,0,0
CCOCCn1c(COc2ccc(C)cc2)nc2ccccc21,0,0,-,-
O=C(Nc1ccc(F)c(Cl)c1)c1nsc(Cl)c1Cl,0,0,0,60
CCc1cc(C(=O)Cc2nc3ccccc3[nH]2)c(O)cc1O,33.6,0,0,47.0
O=S(=O)(/N=C(/Nc1nc2ccccc2s1)c1ccccc1)c1ccccc1,50,0,0,66
COc1ccc([C@H]2CC(=O)C=C(c3ccc(Oc4ccccc4)cc3)C2)cc1OC,0,0,0,0
O=C(Nc1ccccc1N1CCOCC1)c1ccc(N2CCOCC2)c([N+](=O)[O-])c1,0,0,-,-
C[C@H](CO)N1C[C@H](C)[C@H](CN(C)Cc2ccc(Cl)c(Cl)c2)Oc2ccc(NC(=O)CCCCCC(=O)Nc3ccccc3N)cc2CC1=O,-,-,139,0
CCOc1ccccc1N1CCN(C2=C(NS(=O)(=O)c3cccs3)C(=O)c3ccccc3C2=O)CC1,-,0,110,0
Cc1c(C(=O)Nc2ccncc2)sc2nc(-c3ccccc3)cn12,0,-,0,0
C[C@H]1CN([C@@H](C)CO)C(=O)Cc2cc(NC(=O)Nc3ccc(F)cc3)ccc2O[C@@H]1CN(C)Cc1ccncc1,-,-,0,0
